Rows were chosen to be rich in hits. Some 19% of all compounds tested hit in one or more screens of this group.
IL-1B inflam inh: inhibitors of inflammasome signaling (IL-1 beta secretion). THP-1 LPS/ATP IL-1B secretion, AlphaLISA, 16 h; stronger effect = lower value. activity change, % at 57.5 µM. actives 4.7% (n = 360,000). AID 743279; in the data active = activity change below about -50%; inconclusive = mostly about -30% to -49%
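THP-1 cells pretreated 1 hr with compounds (up to 57.5 uM final), then stimulated with LPS (250 ng/mL final) plus ATP (1.25 mM final); secreted IL-1B measured by AlphaLISA after 16 hr, decreased signal indicating inhibition.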
HT1080NT lethal: kills 2HG-producing HT-1080-NT fibrosarcoma cells | HT-1080-NT fibrosarcoma viability, CellTiter-Glo ATP luminescence, 48 h | Potency, µM (top dose mostly 46.1 µM), for the others: at the top dose activity, negative = less viability, actives largely listed as cytotoxic | actives 1.6% (n = 360,000);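 note: NT is the 2HG producing partner of a matched IDH1 knockdown line; potency is the fitted concentration of half-maximal effect; 0% = DMSO-treated cells and -100% = media-only wells without cells; nearly all actives have a fitted effect of over 55% in size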
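HT-1080-NT fibrosarcoma cells (2HG-overproducing), 750 cells/well in RPMI with 5% FBS, dosed after 2 h and incubated 48 h at 37C. CellTiter-Glo luminescence normalized to DMSO and no-cell wells; concentration-response curves fitted and classed.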
TDP1 cell CPT: growth inhibition of DT40 Tdp1-/-;hTDP1 cells with camptothecin (screen for TDP1 inhibitors). chicken DT40 Tdp1-/-;hTDP1 cells + 20 nM CPT, ATP luminescence, 48 h. Potency, µM (top dose mostly 46.2 µM), for the others: at the top dose activity change, negative = growth inhibition, usual class: inhibitors. actives 12% (n = 420,000). AID 686979; note: potency is the fitted concentration of half-maximal effect; nearly all actives have a fitted effect of over 55% in size
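Chicken DT40 Tdp1-/- cells complemented with human TDP1, 400 cells/well, exposed to compounds plus 20 nM camptothecin for at least 48 h at 37 C; viability read as ATP content by CellTiter-Glo luminescence.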
DT40 TDP1 no CPT: qHTS for Inhibitors of human tyrosyl-DNA phosphodiesterase 1 (TDP1): qHTS in cells in absence of CPT. actives 15% (n = 420,000). DT40 Tdp1-/- hTDP1 cells, no CPT, ATP luminescence, 48 h. Potency, µM (top dose mostly 46.2 µM), inactives show top-dose activity change, negative = growth inhibition, most hits filed as inhibitors; note: potency is the fitted concentration of half-maximal effect; nearly all actives have a fitted effect of over 55% in size
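Growth kinetics read by CellTiter-Glo luminescence after ≥48 hr at 37 °C. Cells: DT40 Tdp1-/- stably carrying human TDP1, 400 per well, compound exposure in the absence of CPT (DMSO vehicle).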
HT1080 IDH1KD tx: kills HT-1080 cells with IDH1 knockdown; HT-1080 IDH1 knockdown viability, ATP luminescence, 48 h; Potency, µM (doses to about 46.1 µM), inactives show at the top dose activity, negative = toxicity, actives largely listed as cytotoxic; actives 2% (n = 360,000); AID 686971;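 note: potency is the fitted concentration of half-maximal effect; 0% = DMSO wells and -100% = cell-free medium wells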
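Viability of IDH1-knockdown HT-1080 fibrosarcoma cells was assessed by CellTiter-Glo after 48 h at 37 °C with titrated compound; concentration-effect curves were classified by fit quality and response size.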
The depositor's hits bear a star; u = inconclusive; x = not tested or not shown; [ ] = another dose, or the depositor's remark. Unless noted, calls come from the whole dose curve; as a rule, active = well fitted curve in the direction sought with a large enough effect; inconclusive = small, poorly fitted or top-dose-only effect, or another doubt; inactive = no such curve, though single readings can be large; an effect the other way counts as inactive or inconclusive. Unless noted, % is set by controls: 0 for no effect and ±100 for the full control effect.

SMILES	IL-1B inflam inh	HT1080NT lethal	TDP1 cell CPT	DT40 TDP1 no CPT	HT1080 IDH1KD tx
O=C(N/N=C/c1c[nH]c2ccccc12)c1sc2ccccc2c1Cl	-28	-12%	-3%	u	u
CCN(CC)C(=O)CSc1nnc(-c2cc3ccccc3cc2O)n1CC	9	-23%	0.92µM*	9.2µM*	-20%
Fc1ccc(NCc2nnc3n2CCCCC3)cc1Cl	x	x	-4%	0%	x
Cc1ccc(S(=O)(=O)NCC(=O)OCC(=O)N(C)C2CCCCC2)cc1	13	4%[9.24 µM]	-1%	1%	-1%
CN(C)S(=O)(=O)c1ccc2nnn(OCC(=O)NC3CCS(=O)(=O)C3)c2c1 (centres undefined)	9	10%	9%	6%	-1%
COc1ccc(-n2ncc(C(=O)Nc3ccc4c(c3)OCCO4)c2C2CCN(C(=O)OC(C)(C)C)CC2)cc1	x	x	21µM*	16µM*	x
CCCN(C(=O)c1cc(S(=O)(=O)N2CCCCCC2)ccc1OC)C1CCS(=O)(=O)C1 (centres undefined)	-9	4%	-29%	0%	3%
CCOc1ccc(S(=O)(=O)N(CC(=O)NCCSc2ccc(C)cc2)c2ccccc2)cc1	x	x	-20%	-19%	x
Cc1ccc2[nH]c3c(c2c1)CCCC3NC(=O)CCl (centres undefined)	-100*	1.3µM*	6.5µM*	2.3µM*	9.2µM*
CCCCC(=O)Nc1c2c(nn1-c1ccc(C)cc1)CS(=O)(=O)C2	-2	-12%	-16%	0%	3%
NS(=O)(=O)c1ccc(CNC(=O)c2ccc(Cl)c([N+](=O)[O-])c2)cc1	u	1%	u	u	7%
CCCNC(=O)c1onc(CSc2ccc(F)c(F)c2)c1C(=O)NCCC	1	7%	15µM*	u	2%
COC(=O)c1ccc2nc(-c3ccccc3)c(Cc3ccccc3OC)n2c1	-10	-2%	18µM*	16µM*	-9%
Cc1ccc(C(O)c2ncc(-c3ccc(C(F)(F)F)cc3)[nH]2)cc1F (centres undefined)	-23	u	u	21µM*	u
Cc1cccn2c(=O)c3cc(C(=O)N(Cc4ccccc4)C(C)C)sc3nc12	x	x	16µM*	21µM*	x
O=C(N/N=C/c1cccs1)C(O)c1ccccc1 (centres undefined)	-3	3%	6%	-27%	1%
O=C(NC(Cc1ccccc1)C(=O)O)c1ccc(S(=O)(=O)N2CCCCC2)cc1 (centres undefined)	1	11%	-4%	2%	18%
COc1ccc(C(=O)NC(=S)Nc2ccccc2N2CCOCC2)cc1Br	-22	5%	u	18µM*	5%
CCC(C(=O)Nc1cc(OC)ccc1OC)n1nc(-c2ccccc2)c2c(c1=O)CCCC2 (centres undefined)	x	x	16µM*	18µM*	x
Clc1ccc(-c2nc(/C=N/N3CCOCC3)c3ccccn23)cc1	-26	-1%	u	-28%	0%
Cc1cc2c(cc1C)NC(=O)C(C)CN2 (centres undefined)	7	0%	2%	u	-9%
NNC(=O)c1sc(-c2ccccc2)cc1N	-54*	-4%	u	u	-11%
O=C(O)c1ccc(/C=N/NC(=S)NC2CCCCC2)cc1	73	-15%	4%	3%	-12%
COC(=O)c1ccc(Oc2nc(SC)nc(N(C)C)n2)cc1	14	2%	0%	-22%	0%
COc1ccc(NC(=O)c2nn(C)cc2[N+](=O)[O-])cc1	7	-23%	1%	-2%	-19%
SMILES	IL-1B inflam inh	HT1080NT lethal	TDP1 cell CPT	DT40 TDP1 no CPT	HT1080 IDH1KD tx
CCN(CC)c1ccc(C=Nc2ccc(N(C)C)cc2)c(O)c1	-21	-18%	u	16µM*	-8%
Cc1cc(C(=O)NCC(=O)Nc2c(C)cccc2C)c(C)o1	0	1%	-22%	14%	-4%
CCOC(=O)Nc1c(Cl)n(C)c(=O)n(C)c1=O	-7	-2%	u	-29%	-5%
Fc1ccccc1-c1nc(NC2CCCC2)c2ccccc2n1	-53*	u	-21%	-24%	-25%
COc1ccc(Cn2c(=O)c3cccnc3n(CC(=O)Nc3ccc(C)c(F)c3)c2=O)cc1	x	x	-17%	u	x
Nc1nc2c(ncn2C2CC(O)C(CO)O2)c(=O)[nH]1 (centres undefined)	x	x	10µM*	5.8µM*	x
CC(C)c1ccc(/C=C/C(=O)NC(=S)NN2CCOCC2)cc1	-1	-9%	u	u	-5%
C=C1C(=O)[C@@]23[C@H](O)C[C@@H]4C(C)(C)CC[C@H](O)[C@@]4(C)[C@@H]2CC[C@@H]1[C@H]3O	u	15µM*	1µM*	0.82µM*	13µM*
N#Cc1cccc(NC(=O)N2CC[C@@]3(CCCN(C(=O)c4cccc(F)c4)C3)C2)c1	x	x	-25%	21µM*	x
CN(C)c1ncc(S(=O)(=O)c2ccc(Cl)cc2)c(-c2ccccc2)n1	22	-7%	u	u	-16%
c1ccc(C[C@H]2CNCCN2CCc2cccc3ccccc23)cc1	-27	-5%	u	10µM*	-24%
COc1cc2ccccc2cc1C(=O)NC(=S)Nc1nnn(C)n1	7	22%	23µM*	16µM*	22%
COC(=O)[C@H](CCSC)NC(=O)c1cc2c(cn1)[nH]c1ccccc12	-80*	6%	10µM*	7.3µM*	16%
COc1ccc(Cl)cc1NC(=O)CSc1nnc2[nH]c(=O)cc(-c3ccccc3)n12	x	x	3%	-8%	x
CC(=O)Nc1cccc(-c2cn3ccccc3n2)c1	0	12%	24%	9%	10%
CN(C)c1ncnc2sc(-c3ccccc3)cc12	-55*	-8%	u	-23%	-27%
CCc1nnc(NC(=O)c2oc3ccccc3c2COC(C)C)s1	17	-1%	-2%	-26%	-7%
Cc1[nH]c2ccccc2c1/C=C/C(=O)c1ccccc1	-12	-28%	u	u	u
COc1cccc(-c2nc3cc4c(cc3cc2CN(C(=O)c2csc(C)n2)C2CC2)CCC4)c1OC	x	x	-12%[9.04 µM]	23µM*	x
CCOc1ccc(NC(=O)c2cc(SC)ccc2Cl)cc1	-18	3%	18µM*	16µM*	2%
Cc1cccc(CN2CCc3c(OCC(=O)N4CCCc5ccccc54)cccc3C2=O)c1	u	u	4.6µM*	5.8µM*	u
COC(=O)c1ccc(/C=C/C(=O)c2ccc(OC)c(OC)c2)cc1	-59*	u	u	u	u

Assay outcomes: PubChem BioAssay, National Center for Advancing Translational Sciences (NCATS)
